# Reference: PubChem BioAssay (NCI)
# About 79,000 compounds went through this panel and 15% of them were active in at least one assay; those are over-represented in the sample as a whole. A number with no mark means an inactive call. Active and inactive are the calls of the source. Rule as the data show it: active = growth inhibition above about 70%; inactive = the rest. *1 amine or outer side, *2 acyl side, *3 side chain or, on linkers, in order; H or OH if unused. Where a SMILES comes first, the peptide text is derived from it. [ ]: non-standard residue; d: D form. The star is where a group is joined. X5 = CCC(=O)CC1CC(C)CC(C(=O)[*:2])N1[*:1]; X4 = CCCCCCCCC(C)C(=O)*; Aib = CC(C)(N)C(=O)O; X6 = CC(CN(C)CCO)N*
# How the values were obtained:
# [1] = NCI Yeast Anticancer Drug Screen. Data for the rad50 strain (AID 155);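 also: 0% = growth of vehicle-only cultures of the same strain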; conditions: S. cerevisiae rad50 strain growth inhibition, hits give high values
# How it was run: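 Readout: growth inhibition relative to vehicle-treated cultures. Compound exposure was carried out in a genetically defined yeast strain deficient in DNA damage repair.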
# [2] = NCI Yeast Anticancer Drug Screen. Data for the mec2-1 strain (AID 157); conditions: S. cerevisiae mec2-1 strain, hits give high values
# How it was run: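 Growth inhibition is read against vehicle-treated controls after compound exposure of the mec2-1 yeast strain, which is defective in DNA damage repair or cell cycle control.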
# [3] = NCI Yeast Anticancer Drug Screen. Data for the sgs1 mgt1 strain (AID 161);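 also: 0% = growth of cultures given vehicle only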; conditions: S. cerevisiae sgs1 mgt1 strain, hits give high values
# How it was run: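 Growth of a repair-deficient yeast mutant was monitored after compound treatment and expressed as inhibition relative to vehicle-treated cultures.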
# [4] = NCI Yeast Anticancer Drug Screen. Data for the cln2 rad14 strain (AID 165);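 also: 0% = growth equal to vehicle treated cultures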; conditions: S. cerevisiae cln2 rad14 strain, hits give high values
# How it was run: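 Growth inhibition, relative to vehicle-treated controls, is the read-out. The test organism is a yeast strain with defined genetic alterations, cln2 rad14.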
# [5] = NCI Yeast Anticancer Drug Screen. Data for the bub3 strain (AID 167); conditions: S. cerevisiae bub3 mutant strain, hits give high values
# How it was run: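 Readout: yeast growth inhibition, expressed relative to vehicle-only wells. The test organism is a mutant strain from a panel with lesions in DNA repair or checkpoint genes.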
# [6] = NCI Yeast Anticancer Drug Screen. Data for the mlh1 rad18 strain (AID 175); conditions: S. cerevisiae mlh1 rad18 strain growth inhibition, hits give high values
# How it was run: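 Cells of a genetically altered yeast strain, deficient in DNA damage repair, were treated with compound. Their growth was then compared with that of vehicle-treated cultures to give inhibition.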
# [7] = at 5.0 µM (retest, dose inferred, filed as 0.5)
# [8] = at 50.0 µM (retest, dose inferred, filed as 5.0)
Compound,"growth inhibition [1, 7]","growth inhibition [1, 8]",growth inhibition ([1]; at 50.0 µM),"growth inhibition [2, 7]","growth inhibition [2, 8]",growth inhibition ([2]; at 50.0 µM),"growth inhibition [3, 7]","growth inhibition [3, 8]",growth inhibition ([3]; at 50.0 µM),"growth inhibition [4, 7]","growth inhibition [4, 8]",growth inhibition ([4]; at 50.0 µM),"growth inhibition [5, 7]","growth inhibition [5, 8]",growth inhibition ([5]; at 50.0 µM),"growth inhibition [6, 7]","growth inhibition [6, 8]",growth inhibition ([6]; at 50.0 µM)
CCCCC(CCc1ccc([N+](=O)[O-])cc1)(C(C)=O)C(=O)OCC (configuration not stated),1%,-41%,59.7%,2%,-10%,13.1%,-2%,24%,47%,-4%,-14%,4.75%,11%,45%,83.2% (active),-10%,-50%,62%
COc1ccc2c(c1)C(N)=C(c1ccccc1)C2=O,14%,15%,70.2% (active),16%,8%,28.2%,16%,28%,63.1%,17%,10%,0.55%,24%,19%,59.2%,21%,9%,-31.8%
Cc1ccc2cccc(OC(=O)Nc3cccc(C(F)(F)F)c3)c2n1,50%,95% (active),91.4% (active),39%,98% (active),89.9% (active),50%,100% (active),91.1% (active),38%,98% (active),91% (active),42%,98% (active),90.9% (active),50%,98% (active),92.5% (active)
Oc1cc(Cl)ccc1Cc1ccc(Cl)cc1O,97% (active),100% (active),99.8% (active),99% (active),100% (active),99.7% (active),98% (active),100% (active),99.6% (active),98% (active),94% (active),99.5% (active),99% (active),100% (active),99.6% (active),96% (active),96% (active),99.7% (active)
COc1ccc(NC(=O)/C(=C/N2C(=O)/C(=C/c3ccc(OC)c(OC)c3)NC2=S)C(C)=O)cc1,5%,66%,54.3%,-3%,85% (active),53.1%,-5%,86% (active),51.9%,-22%,51%,37%,-21%,76% (active),64.8%,-6%,82% (active),76.7% (active)
COc1ccc(C(Cn2ccnc2)Sc2ccc(Cl)c(Cl)c2)cc1 (configuration not stated),74% (active),97% (active),92.9% (active),60%,97% (active),93.8% (active),72% (active),97% (active),88.7% (active),47%,86% (active),90.7% (active),76% (active),98% (active),86.5% (active),81% (active),96% (active),91.3% (active)
CN1CCC(c2ccccc2)(c2ccccc2)C(=O)C1,11%,95% (active),95.2% (active),-5%,83% (active),94% (active),21%,95% (active),93.8% (active),15%,69%,74.3% (active),34%,96% (active),89.2% (active),47%,95% (active),94.5% (active)
c1csc(-c2[nH]nc3c2CCc2ccccc2-3)c1,19%,97% (active),98.3% (active),-13%,97% (active),96.6% (active),-2%,98% (active),97.6% (active),-6%,96% (active),98.5% (active),18%,98% (active),97.1% (active),-3%,97% (active),98.8% (active)
CCCCCCCCC(C)C(=O)N1CCCC1C(=O)N1C(CC(=O)CC)CC(C)CC1C(=O)NC(C)C(=O)NC(C)(C)C(=O)NC(C)(C)C(=O)NC(C(=O)NC(C)C(=O)NC(C)(C)C(=O)NC(C)(C)C(=O)NC(C)CN(C)CCO)C(C)CC (configuration not stated) (X4-P[X5]A[Aib][Aib]IA[Aib][Aib]-X6; configuration not given here),98% (active),100% (active),91.6% (active),99% (active),100% (active),93.5% (active),99% (active),100% (active),92.8% (active),99% (active),99% (active),90.9% (active),99% (active),99% (active),92.4% (active),99% (active),99% (active),89.7% (active)
C/C=C/c1cc2c(c(=O)o1)C(=O)[C@@H](O)[C@H](C)O2,8%,17%,23.5%,11%,21%,2%,15%,30%,34.5%,8%,11%,-1.15%,14%,28%,18.9%,8%,26%,60.3%
O=C1c2ccccc2C(=O)c2c(O)c(Cl)cc(O)c21,3%,20%,15.9%,2%,26%,1.3%,7%,71% (active),38.3%,5%,9%,-55.6%,4%,38%,-2.2%,6%,57%,78% (active)
CC1=CC[C@@H]2[C@@H](CC[C@@]2(C)O)C(C)(C)[C@H]1CC[C@@H]1[C@@]2(C)CC[C@@H](O)C(C)(C)O[C@@H]2CC[C@]1(C)O,12%,39%,62.9%,-8%,19%,38%,4%,70% (active),77.5% (active),18%,19%,46%,17%,33%,45.8%,-2%,20%,12.6%
NNc1ccc(Cl)cc1Cl,79% (active),97% (active),98.4% (active),54%,99% (active),99.4% (active),66%,98% (active),50.6%,75% (active),99% (active),58.6%,85% (active),98% (active),98.8% (active),77% (active),98% (active),48.1%
Nc1nc2ncc(CNc3ccc(C(=O)NC(CCC(=O)NC(CCC(=O)NC(CCC(=O)NC(CCC(=O)NC(CCC(=O)O)C(=O)O)C(=O)O)C(=O)O)C(=O)O)C(=O)O)cc3)nc2c(=O)[nH]1 (configuration not stated),-19%,-9%,25.2%,0%,-6%,18.3%,0%,-12%,24.6%,12%,1%,47%,-5%,-2%,-19.5%,10%,20%,8.35%
O=C(Cc1nc2cc(Cl)c(Cl)cc2nc1CC(=O)c1ccccc1)c1ccccc1,-7%,93% (active),96.4% (active),-9%,76% (active),96.8% (active),-9%,84% (active),96.8% (active),7%,74% (active),94.8% (active),-4%,90% (active),96.5% (active),-9%,93% (active),96% (active)
CCCCCCCCCCCCN1C(C)=CS/C1=C\C=C\c1scc(C)[n+]1CCCCCCCCCCCC,9%,94% (active),88% (active),-4%,97% (active),89.2% (active),18%,96% (active),84.7% (active),4%,91% (active),85% (active),23%,95% (active),85% (active),1%,93% (active),83% (active)
Oc1ccc(Br)cc1Sc1cc(Br)ccc1O,6%,99% (active),87.9% (active),28%,99% (active),99.7% (active),26%,100% (active),99.7% (active),14%,98% (active),99.4% (active),16%,99% (active),99.2% (active),53%,99% (active),99.5% (active)
C1=C(c2ccccc2)c2ccccc2C1,0%,29%,75.2% (active),-23%,17%,63.4%,-13%,12%,48%,23%,19%,50%,-12%,18%,58.9%,5%,57%,49.9%
O=C/C=C/c1ccc([N+](=O)[O-])cc1,24%,98% (active),80.4% (active),49%,100% (active),83.5% (active),18%,98% (active),95.5% (active),8%,98% (active),46.7%,17%,99% (active),95.3% (active),72% (active),99% (active),90.5% (active)
